This is a sample that favours compounds with a hit; in the whole collection about 1.3% have one here.
gsp antagonist: antagonists of gsp mutant (McCune-Albright syndrome); gsp-mutant cells, cAMP HTRF, 30 min; Potency, µM (highest dose often 76.9 µM), inactives show top-dose activity change, negative = inhibition, hits mostly inhibitors; hit rate 0.4% among 340,000; AID 624288; calls by dose curve; cell line not stated here;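 note: intracellular cAMP measured with PDE inhibitor Ro 20-1724 present during compound exposure; potency is the fitted concentration of half-maximal effect; % is set by controls: 0 for no effect and ±100 for the full control effect; nearly all actives have a fitted effect of over 65% in size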
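HTRF cAMP measurement after 30 min RT detection following 30 min, 37C compound treatment alongside […] (added as 300 uM solution) in G418-selected cells seeded at 2000/well and grown 16–24 h.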
RXFP1 antagonist: antagonists of human relaxin receptor RXFP1 | Q9HBX9 | HEK293-RXFP1, relaxin-stimulated cAMP HTRF, 30 min; stronger effect = lower value | activity change, negative = inhibition, % at 57.5 µM | hit rate 0.59% among 350,000 | AID 1259400;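 active = activity change of -60% or lower, but not beyond a set lower limit; inconclusive = change between -60% and -40%, or beyond the set limit; inactive = change above -40%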; note: % is set by controls: 0 for no effect and ±100 for the full control effect
Target sequence (Q9HBX9 whole entry, looked up): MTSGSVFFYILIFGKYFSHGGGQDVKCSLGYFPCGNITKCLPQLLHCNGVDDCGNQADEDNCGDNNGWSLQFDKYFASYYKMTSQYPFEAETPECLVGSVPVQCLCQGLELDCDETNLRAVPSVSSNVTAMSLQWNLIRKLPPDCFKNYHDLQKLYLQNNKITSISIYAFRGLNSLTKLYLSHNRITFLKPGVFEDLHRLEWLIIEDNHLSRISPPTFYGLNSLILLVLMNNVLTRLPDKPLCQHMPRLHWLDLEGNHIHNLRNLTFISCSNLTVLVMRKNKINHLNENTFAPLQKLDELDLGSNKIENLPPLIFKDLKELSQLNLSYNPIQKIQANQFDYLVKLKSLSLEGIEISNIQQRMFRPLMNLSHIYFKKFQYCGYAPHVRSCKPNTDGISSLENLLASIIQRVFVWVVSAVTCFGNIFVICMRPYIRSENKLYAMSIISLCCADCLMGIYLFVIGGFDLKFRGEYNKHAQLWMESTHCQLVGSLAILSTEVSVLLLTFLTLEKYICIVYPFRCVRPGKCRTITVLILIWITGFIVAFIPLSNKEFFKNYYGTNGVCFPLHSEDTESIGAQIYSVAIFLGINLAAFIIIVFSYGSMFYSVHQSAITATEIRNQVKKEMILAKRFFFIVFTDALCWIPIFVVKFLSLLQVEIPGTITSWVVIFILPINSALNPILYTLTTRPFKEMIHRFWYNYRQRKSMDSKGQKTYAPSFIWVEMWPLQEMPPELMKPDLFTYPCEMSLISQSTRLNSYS
pAkt inh: blocks phosphorylation of Akt | AID 651550 | activity change, % for hits at 50 µM | hit rate 0.32% among 360,000 | Neuro2A IGF-stimulated pAkt S473 HTRF, 20 min; stronger effect = lower value; in the data active = activity change below about -80%; inconclusive = mostly about -51% to -80%; note: % is set by controls: 0 for no effect and ±100 for the full control effect
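Single-point screen (50 µM final compound) in Neuro2A cells stimulated 20 min with 6 nM IGF at 37 deg C. After lysis, Ser473-phosphorylated Akt read by HTRF (ex 330 nm, em 615/665 nm) as the 665/615 ratio.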
gsp ag: gsp mutant agonism; gsp mutant cells, cAMP HTRF, 30 min; Potency, µM (top dose mostly 76.9 µM), for the others: top-dose activation (cAMP increase), most hits filed as activators; hit rate 0.13% among 340,000; AID 624287; active = well fitted activation curve with a large enough effect; inconclusive = small, poorly fitted or top-dose-only effect, or another doubt; inactive = no such curve, though single readings can be large or run the other way; cell line not stated here;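 note: phosphodiesterase inhibitor Ro 20-1724 added with compounds to block cAMP breakdown; potency is the fitted concentration of half-maximal effect; nearly all actives have a fitted effect of over 60% in size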
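Cells in DMEM/10% FBS with G418 were pretreated with compounds in DMSO plus […] (300 uM stock) for 30 min at 37C. cAMP was measured by HTRF (cAMP-d2 plus anti-cAMP antibody-K) after 30 min at room temperature.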
RXFP1 ag: activates the human relaxin receptor RXFP1. Q9HBX9. HEK293T-RXFP1 cAMP TR-FRET, 30 min; response scale: percent of porcine relaxin response, buffer zero. Potency, µM (highest dose often 57.5 µM), for inactives: at the highest dose activation, most hits filed as activators. hit rate 0.3% among 370,000; active = well fitted activation curve with a large enough effect; inconclusive = small, poorly fitted or top-dose-only effect; note: potency is the fitted concentration of half-maximal effect; % is set by controls: 0 for no effect and ±100 for the full control effect; nearly all actives have a fitted effect of over 60% in size
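HEK293 cells stably expressing RXFP1, treated 30 min at 37C with compounds plus PDE4 inhibitor Ro 20174; cAMP measured by HTRF TR-FRET. Normalized to buffer and 29 nM porcine relaxin; EC50 by Hill fit.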
Starred values were filed as active, the others as inactive; i = inactive; ? = inconclusive; nt = no result given; [ ] = remark or other dose.

SMILES | gsp antagonist | RXFP1 antagonist | pAkt inh | gsp ag | RXFP1 ag
CSc1nn(CC(=O)Nc2cc(C)ccc2C)c(N)c1S(=O)(=O)c1ccccc1 | nt | nt | nt | nt | 1.4%
COc1ccc(-n2c(=S)[nH]c3cc(C(=O)NCc4ccccc4)ccc3c2=O)c(OC)c1 | 20µM* | -16.6 | i | 9.1%[15.4 µM] | 2.5%
Cc1cc(N2CCOCC2)nc(SCC(=O)OCc2ccccc2)n1 | 4.0% | -11.0 | i | 4.8%[15.4 µM] | 0.0%
O=C(Cn1cc(C(=O)c2cccs2)c2ccccc21)Nc1ccc(Br)cc1 | nt | 3.2 | nt | nt | -0.2%
c1ccc2[nH]c(CSc3ncnc4c3oc3ccccc34)nc2c1 | 33.5% | -14.4 | nt | 31.4% | 25.1µM*
Cc1cccc(NC(=O)CSc2nc3n[nH]c(C)c3c(=N)n2-c2cccc(Cl)c2)c1 | nt | -18.7 | nt | nt | -0.6%
CCCOc1cccc(-c2cc(C(=O)NNC(=S)NCC)c3ccccc3n2)c1 | 35.5µM* | -3.4 | i | -3.8% | -0.9%
CCOC(=O)C1=C(CN(CC)Cc2ccccc2)NC(=O)NC1c1ccc(OC(C)C)cc1 (stereo not given) | nt | nt | nt | nt | 4.9%
CCOC(=O)COc1nc(-c2ccco2)cc(-c2ccco2)c1C#N | -22.5% | -20.3 | i | 3.5%[15.4 µM] | -3.8%
CCOC(=O)c1sc(SCC(=O)Nc2ccc(N(C)C)cc2)nc1N | 28.2µM* | -0.1 | nt | -1.2% | 2.7%
O=C(NC1CCN(Cc2ccccc2)C1)c1cccc(S(=O)(=O)N2CCOCC2)c1 (stereo not given) | 8.6% | -5.0 | i | 22.5% | 0.9%
Cc1ccc(-c2cc(C(=O)Nc3ccc(SC(F)F)cc3)no2)cc1F | nt | -2.6 | nt | nt | 0.3%
Cn1cc(S(=O)(=O)N2CCCC2)cc1C(=O)NCc1ccccc1Cl | -5.1% | -72.5* | i | -58.4% | 4.6%
O=C(Nc1ccccc1)c1nnsc1S(=O)c1ccc(Cl)cc1 (stereo not given) | -1.4% | -104.6* | i | -21.3% | 0.2%
CCc1cc(/C(Cc2ccccn2)=N\O)c(O)cc1O | 35.5µM* | -0.4 | i | 12.5% | -1.8%
O=Cc1cc(N=Nc2ccccc2Cl)ccc1O | ? | -64.8* | i | -16.5% | -2.3%
CCOCCc1nnc(NC(=O)C(=O)c2cc(C)n(-c3ccc(C)cc3C)c2C)s1 | nt | -12.8 | nt | nt | 0.6%
O=C(NCc1cccc(Cl)c1)c1ccc(NC(=O)N2CC3CCCN3c3ccccc32)cc1 (stereo not given) | nt | -2.1 | nt | nt | 0.1%
CCCOc1ccc(/C(O)=C2\C(=O)C(=O)N(CCCOC)C23C(=O)N(C)c2ccccc23)cc1 (stereo not given) | 13.5% | 28.0 | i | 7.4% | ?
CCc1ccc2[nH]c(=O)c(CN(CCN(C)C)C(=S)NCc3ccco3)cc2c1 | 2.8% | -64.1* | i | -14.0% | -1.3%
COC(=O)c1c(NS(=O)(=O)c2cccs2)sc2c1CCCC2 | 22.4µM* | 5.7 | i | -6.1% | -0.3%
COCCCNC(=O)c1oc2c(c1C)-c1nn(Cc3cccc(Cl)c3)cc1CC2 | nt | -16.1 | nt | nt | -0.9%
COc1cnn(-c2ccc(C)cc2)c(=O)c1SCc1ccccc1 | 31.6µM* | -6.0 | i | ? | -13.0%
CCOC(=O)C1CCN(c2ncnc3nc[nH]c23)CC1 | -4.1% | nt | i | -34.8% | 3.6%
CN1C(=O)/C(=C/c2ccccc2Cl)Sc2ccc(C(=O)N3CCCC3)cc21 | 31.6µM* | -15.3 | i | 1.4% | -0.7%
SMILES | gsp antagonist | RXFP1 antagonist | pAkt inh | gsp ag | RXFP1 ag
S=c1[nH]nc(-c2cccc(Br)c2)o1 | 17.4% | -15.3 | -108.4%* | ? | ?
CCc1ccc(C2c3c(-c4ccccc4O)n[nH]c3C(=O)N2Cc2ccncc2)cc1 (stereo not given) | nt | -82.7* | nt | nt | -0.9%
COc1cc(CNCc2ccncc2)cc(Br)c1OCc1ccccc1F | 31.6µM* | 6.6 | nt | -41.6% | -1.4%
CCOc1ccccc1Nc1nc(-c2ccc(C)cc2)c(CC(=O)O)s1 | nt | -12.6 | nt | nt | 5.9%
CCC(Oc1ccccc1)C(=O)Nc1ccccc1N1CCCC1 (stereo not given) | -16.1% | -10.5 | i | ? | 2.4%
C=CCc1cc(Cl)ccc1OCCNCCOC | 14.3% | -81.3* | i | 9.9%[15.4 µM] | 3.0%
CCSc1nnc(-c2ccccc2SC)o1 | 5.8% | 1.9 | i | ? | 22.4µM*
CCOC(=O)/C(=N\Nc1ccccc1Cl)N1CC(C)OC(C)C1 (stereo not given) | -13.2% | -67.3* | i | 26.1% | 1.6%
Cc1ccccc1NC(=O)CSc1nc(-c2ccccc2)cn1-c1ccccc1F | nt | 0.4 | nt | nt | 0.4%
Nc1c(C(=O)Nc2ccccc2F)sc2nc(Cc3ccccc3)cc(C(F)(F)F)c12 | 18.6% | 12.3 | -108.5%* | ? | 8.5%
Cc1ccc(C(CNC(=O)Nc2ccc(Cl)cc2)N2CCN(C)CC2)cc1 (stereo not given) | 5.9% | -84.1* | i | ? | -2.7%
C#CC1(O)CC[C@H]2[C@@H]3CCC4=CCCC[C@@H]4[C@H]3CC[C@@]21C (stereo not given in full) | nt | 7.0 | nt | nt | nt
O=C(O)c1ccccc1NS(=O)(=O)c1ccc(N/N=C/c2ccc(O)c(O)c2)c([N+](=O)[O-])c1 | -9.9% | -23.0 | i | -15.8% | nt
O=C(Cc1ccc(F)cc1)Nc1nc(-c2ccc(F)cc2)cs1 | -0.1% | ? | i | -10.3%[15.4 µM] | -0.1%
Cc1ccc(-c2nn(-c3ccccc3)cc2/C=C/C(=O)OCC(=O)NC2CC2)o1 | 50.1µM* | 13.4 | i | 25.7% | 14.7%
Cc1cc(Nc2cccc(C(F)(F)F)c2)nc2ccc(NC(=O)c3cccc(Cl)c3)cc12 | nt | nt | nt | nt | -1.4%
CCC1=C[C@@H]2CN(C1)Cc1c([nH]c3ccccc13)[C@@](C(=O)OC)(c1cc3c(cc1OC)N(C)[C@H]1[C@@](O)(C(=O)OC)[C@H](OC(C)=O)[C@]4(CC)C=CCN5CC[C@]31[C@@H]54)C2 | nt | -32.9 | nt | nt | nt
CC(CCc1ccccc1)NC(=O)c1ccccc1Cl (stereo not given) | 0.4% | -74.0* | i | 0.8% | 1.5%
CCc1ccc(NC(=O)CC2C(=O)N(c3cccc(C)c3)C(=O)N2Cc2cccc(OC)c2)cc1 (stereo not given) | nt | -2.9 | nt | nt | -2.3%
CCOc1c(Cl)cc(CNc2ccc(N3CCCC3)cc2)cc1OC | 5.1% | -75.5* | i | 6.7%[15.4 µM] | 0.1%
CCNC(=S)N1CCN(c2nc(-c3cccc(OC)c3)cs2)CC1 | 31.6µM* | -0.8 | i | 19.6% | -0.5%
CCNc1cc(=O)n(C)c(=O)n1C | -9.9% | -2.7 | -121.6%* | -5.6% | 1.0%
CSc1ccc(CCNC(=O)c2csc3c2CCCCC3)cc1 | nt | nt | nt | nt | 0.9%
O=C(COc1ccc(C(=S)N2CCOCC2)cc1)N1CCOCC1 | 5.9% | -4.1 | i | -56.0% | -0.8%
C[N+](C)(C)CCC(=O)N1C/C(=C/c2ccccc2)C(=O)/C(=C\c2ccccc2)C1 | 12.2% | -13.0 | i | 6.7% | nt
O=C(c1cc2n(n1)C(C(F)(F)F)CC(c1ccco1)N2)N1CCc2ccccc2C1 (stereo not given) | -10.1% | -20.0 | i | -7.8% | 0.3%
CCOC(=O)C(=O)c1csc(NC=O)n1 | nt | 9.6 | nt | nt | nt
Cn1c(=O)c2c(nc(N3CCOCC3)n2CC(=O)C23CC4CC(CC(C4)C2)C3)n(C)c1=O | -8.5% | -0.4 | i | 0.0% | 4.4%

Bioassay records (PubChem BioAssay)
